# In the supplement of paper PMC8728848:
# Only a selection was taken, and the strongest signals are over-represented in it overall.
# B1: E-Selectin (Mus musculus), Q00690 (protein)
# chain: MNASRFLSALVFVLLAGESTAWYYNASSELMTYDEASAYCQRDYTHLVAIQNKEEINYLNSNLKHSPSYYWIGIRKVNNVWIWVGTGKPLTEEAQNWAPGEPNNKQRNEDCVEIYIQRTKDSGMWNDERCNKKKLALCYTASCTNASCSGHGECIETINSYTCKCHPGFLGPNCEQAVTCKPQEHPDYGSLNCSHPFGPFSYNSSCSFGCKRGYLPSSMETTVRCTSSGEWSAPAPACHVVECEALTHPAHGIRKCSSNPGSYPWNTTCTFDCVEGYRRVGAQNLQCTSSGIWDNETPSCKAVTCDAIPQPQNGFVSCSHSTAGELAFKSSCNFTCEQSFTLQGPAQVECSAQGQWTPQIPVCKAVQCEALSAPQQGNMKCLPSASGPFQNGSSCEFSCEEGFELKGSRRLQCGPRGEWDSKKPTCSAVKCDDVPRPQNGVMECAHATTGEFTYKSSCAFQCNEGFSLHGSAQLECTSQGKWTQEVPSCQVVQCPSLDVPGKMNMSCSGTAVFGTVCEFTCPDDWTLNGSAVLTCGATGRWSGMPPTCEAPVSPTRPLVVALSAAGTSLLTSSSLLYLLMRYFRKKAKKFVPASSCQSLQSFENYHVPSYNV
# Columns and labels:
# Assay in all cases: glycan array binding signal (z-score within array); higher = stronger binding
# Details in all cases: glycan notation: IUPAC condensed, linker removed
# [1] = target: Fuc(a1-2)Gal(b1-4)GlcNAc(b1-3)Gal(b1-4)GlcNAc(b1-3)Gal(b1-4)GlcNAc
# Procedure, shortened: (§1)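 The binding signal is a Z-score computed within each array and averaged over linkers. Arrays of the same protein sequence at different concentrations or buffers were also averaged together. Data originate from 3228 arrays in the Consortium for Functional Glycomics database, kept only where the protein sequence was available.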
# [2] = target: Fuc(a1-2)[GalNAc(a1-4)]Gal(b1-4)GlcNAc
# Procedure, shortened: as §1
# [3] = target: Fuc(a1-3)[Gal(b1-4)]GlcNAc(b1-4)Gal(b1-4)[Fuc(a1-3)]GlcNAc
# Procedure, shortened: as §1
# [4] = target: Fuc(a1-3)[Gal3S(b1-4)]Glc6S
# Procedure, shortened: as §1
# [5] = target: Fuc(a1-3)[Gal3S(b1-4)]GlcNAc6S
# Procedure, shortened: as §1
# [6] = target: Gal(b1-4)GlcNAc(b1-3)GalNAc
# Procedure, shortened: as §1
# [7] = target: Gal3S(b1-3)[Fuc(a1-4)]GlcNAc
# Procedure, shortened: as §1
# [8] = target: GlcNAc(b1-3)[GlcNAc(b1-6)]GalNAc
# Procedure, shortened: as §1
# GlcNAc(b1-6)GalNAc = target: GlcNAc(b1-6)GalNAc
# Procedure, shortened: as §1
# [9] = target: Man(a1-3)[Man(a1-6)]Man(b1-4)GlcNAc(b1-4)GlcNAc
# Procedure, shortened: as §1
# Neu5Ac(a2-3)Gal = target: Neu5Ac(a2-3)Gal
# Procedure, shortened: as §1
# [10] = target: Neu5Ac(a2-3)Gal(b1-3)[Fuc(a1-4)]GlcNAc
# Procedure, shortened: as §1
# [11] = target: Neu5Ac(a2-3)Gal(b1-4)GlcNAc
# Procedure, shortened: as §1
# [12] = target: Neu5Ac(a2-3)Gal(b1-4)GlcNAc(b1-3)Gal(b1-4)GlcNAc(b1-3)Gal(b1-4)GlcNAc
# Procedure, shortened: as §1
# [13] = target: Neu5Ac(a2-3)Gal(b1-4)[Fuc(a1-3)]GlcNAc(b1-3)Gal(b1-4)[Fuc(a1-3)]GlcNAc(b1-3)Gal(b1-4)[Fuc(a1-3)]GlcNAc
# Procedure, shortened: as §1
# [14] = target: Neu5Ac(a2-3)Gal(b1-4)[Fuc(a1-3)]GlcNAc6S
# Procedure, shortened: as §1
# [15] = target: Neu5Gc(a2-3)Gal(b1-3)[Fuc(a1-4)]GlcNAc
# Procedure, shortened: as §1
binder,measurement,setting,value
B1,glycan array binding signal (z-score),[1],-0.255
same,glycan array binding signal (z-score),[2],-0.301
same,glycan array binding signal (z-score),[3],0.598
same,glycan array binding signal (z-score),[4],5.1
same,glycan array binding signal (z-score),[5],2.52
same,glycan array binding signal (z-score),[6],-0.338
same,glycan array binding signal (z-score),[7],4.55
same,glycan array binding signal (z-score),[8],-0.279
same,glycan array binding signal (z-score),GlcNAc(b1-6)GalNAc,-0.272
same,glycan array binding signal (z-score),[9],-0.288
same,glycan array binding signal (z-score),Neu5Ac(a2-3)Gal,-0.277
same,glycan array binding signal (z-score),[10],4.47
same,glycan array binding signal (z-score),[11],-0.333
same,glycan array binding signal (z-score),[12],-0.184
same,glycan array binding signal (z-score),[13],3.13
same,glycan array binding signal (z-score),[14],3.24
same,glycan array binding signal (z-score),[15],4.57
